Consider 20 compounds from PubChem BioAssay (NCI).

Test [1] can be described thus: NCI Yeast Anticancer Drug Screen. Data for the rad50 strain (AID 155).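 Also: 0% = growth of vehicle-only cultures of the same strain.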 As to conditions: S. cerevisiae rad50 strain growth inhibition; at 50.0 µM; hits give high values. The essentials: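 Vehicle-treated cultures provide the reference for the growth inhibition reported for compound-exposed, repair-deficient yeast.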
The nature of test [2]: NCI Yeast Anticancer Drug Screen. Data for the mec2-1 strain (AID 157). As to conditions: S. cerevisiae mec2-1 strain, at 50.0 µM, hits give high values. The essentials:
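mec2-1 yeast strain, carrying an alteration in DNA damage repair or cell cycle control, was exposed to compounds; growth inhibition was measured relative to vehicle-treated controls.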

Test [3] in a line: NCI Yeast Anticancer Drug Screen. Data for the sgs1 mgt1 strain (AID 161).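 Also: 0% = growth of cultures given vehicle only.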 The settings on record: S. cerevisiae sgs1 mgt1 strain, at 50.0 µM, hits give high values. The essentials: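 Growth of a repair-deficient yeast mutant was monitored after compound treatment and expressed as inhibition relative to vehicle-treated cultures.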
Test [4] in a line: NCI Yeast Anticancer Drug Screen. Data for the cln2 rad14 strain (AID 165).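 Also: 0% = growth equal to vehicle treated cultures.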 The settings on record: S. cerevisiae cln2 rad14 strain, at 50.0 µM, hits give high values. Summed up: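 Yeast carrying cln2 and rad14 alterations (cell cycle control and DNA damage repair) were exposed to compounds. Growth inhibition was measured against vehicle-treated controls.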
Test [5] is described as follows: NCI Yeast Anticancer Drug Screen. Data for the bub3 strain (AID 167). As to conditions: S. cerevisiae bub3 mutant strain, at 50.0 µM, hits give high values. Summed up: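 Mutant yeast screening strain plus compound; vehicle-treated cultures serve as the 0% inhibition reference.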
Test [6] is described as follows: NCI Yeast Anticancer Drug Screen. Data for the mlh1 rad18 strain (AID 175). The settings on record: S. cerevisiae mlh1 rad18 strain growth inhibition; at 50.0 µM; hits give high values. The essentials: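 Growth inhibition of the yeast strain was measured after compound exposure and expressed relative to vehicle-treated controls. The strain carries defined defects in DNA damage repair.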

Compounds without any hit were thinned out: in the full panel of roughly 79,000, 15% have a hit. Unmarked numbers belong to inactive results. Calls of active or inactive are those of the source. Rule as the data show it: active = growth inhibition above about 70%; inactive = the rest.

For the compound `CC1(C)NC(=O)N(CCCCCCN2C(=O)NC(C)(C)C2=O)C1=O`, the growth inhibition in test [1] is 5.1%; in test [2], -9.45%; in test [3], 5.85%; in test [4], 6.1%; in test [5], -20.2%; in test [6], 8.6%.

With `Cc1cccc(C)c1OC(=O)/C=C/c1ccccc1`, the growth inhibition in test [1] is 31.3%; in test [2] it was -10.5%; in test [3], 33%; in test [4], -11.2%; in test [5], -11.8%; in test [6] it was 1.05%.

Consider `CN(C)C(=S)Oc1cc(Cl)c(Cl)cc1Cl`, for which the growth inhibition in test [1] is 86.1% (active); in test [2], 95.6% (active); in test [3] it was 91.3% (active); in test [4], 81.8% (active); in test [5], 91.3% (active); in test [6] it was 96% (active).

For `CCN(CC)C(=O)c1ccc(C)c(N=NN(C)C)c1`, the growth inhibition in test [1] is -5.7%; in test [2], -36.2%; in test [3], -20.9%; in test [4], -0.15%; in test [5], -19.9%; in test [6], -8.75%.

Turning to `CC(=O)CSCc1ccccn1`, the growth inhibition in test [1] was 5.05%; in test [2] it was 15%; in test [3], -18.6%; in test [4] it was 10.2%; in test [5], 22.6%; in test [6] it was -1.9%.

For the compound `CCCCCC1CCN(C(=O)c2ccc(N)cc2)CC1`, the growth inhibition was 90% (active) in test [1]; 52.8% in test [2]; 44.8% in test [3]; 49% in test [4]; 94.4% (active) in test [5]; 42.7% in test [6].

Take `NC(N)=Nc1ccc(Sc2ccc(N=C(N)N)cc2)cc1`: the growth inhibition in test [1] is -15.8%; in test [2], -35.5%; in test [3], -16.6%; in test [4] it was -19.6%; in test [5], -4.65%; in test [6] it was -26.5%.

On to `CC(Br)CCl` (stereo not given), for which the growth inhibition in test [1] was 26.4%; in test [2] it was 17.1%; in test [3] it was 22.1%; in test [4], 2.1%; in test [5], 14.4%; in test [6], 39.2%.

As for `Cc1nc2sccn2c1C(=O)NC(=O)Nc1ccc(Cl)cc1`, the growth inhibition in test [1] is 0.35%; in test [2], -14.8%; in test [3], -2.75%; in test [4], 5.45%; in test [5] it was -9.8%; in test [6] it was -16.1%.

On to `O=C(O)CC(NC(=O)/C(=C/c1ccccc1)NC(=O)c1ccccc1)C(=O)O` (stereo not given), for which the growth inhibition in test [1] is -2.45%; in test [2], 0.65%; in test [3], 2.95%; in test [4] it was 6.85%; in test [5] it was 25.1%; in test [6], -22.1%.

Take `Cc1[nH]nc2c1NC(=O)OC(C)C2` (stereo not given): the growth inhibition is 11.8% in test [1]; -2.9% in test [2]; 0.9% in test [3]; -9.85% in test [4]; -2.85% in test [5]; 2.9% in test [6].

Consider `CC1(C)C=CC(=NO)C=C1`, for which the growth inhibition in test [1] was -4.65%; in test [2], 2.65%; in test [3], -5.95%; in test [4], 6.45%; in test [5], 8.4%; in test [6], 6.7%.

`O=C(c1ccccc1)N1CCOCC1`: the growth inhibition in test [1] was 9.75%; in test [2], -2.5%; in test [3], -3.25%; in test [4] it was 12.3%; in test [5] it was -0.75%; in test [6] it was 13.2%.

Take `O=C(O)[C@@H]1[C@H](C(=O)O)[C@H](C(=O)O)C[C@@H]1C(=O)O`: the growth inhibition in test [1] is 6.2%; in test [2], -33.9%; in test [3], -24.9%; in test [4] it was -1.85%; in test [5], -69%; in test [6], 20.1%.

As to `Cn1c(N)c(/C=C/C(=O)Oc2ccccc2)c(=O)n(C)c1=O`, the growth inhibition in test [1] is 49.7%; in test [2], 18.4%; in test [3], 16.5%; in test [4], 16.8%; in test [5], -8.8%; in test [6], -43.1%.

`CC(C)(C)c1ccc(O)c(CN(Cc2cc(C(C)(C)C)ccc2O)c2ccccc2)c1`: the growth inhibition is 44.4% in test [1]; 26.9% in test [2]; 21.6% in test [3]; -2.2% in test [4]; 62% in test [5]; 54.8% in test [6].

With `Nc1[nH]n(-c2ccccc2)c(=O)c1/C=N/C(=S)N=Nc1c(O)[nH]c2ccccc12`, the growth inhibition in test [1] is 1.5%; in test [2], -0.3%; in test [3] it was 41%; in test [4] it was 1.5%; in test [5] it was 9.35%; in test [6], 24.8%.

With `Cc1ccc(S(=O)(=O)/C(C#N)=C/NC(=S)Nc2ccc(C)cc2C)cc1`, the growth inhibition in test [1] is -53.7%; in test [2], -26.9%; in test [3] it was -30.8%; in test [4], -41.4%; in test [5] it was -40.5%; in test [6] it was -41.4%.

In the case of `CCC(/C=C/c1ccccc1)=N\NC(=O)c1ccc(Cl)cc1`, the growth inhibition in test [1] was 16.2%; in test [2], 5.5%; in test [3], 7.5%; in test [4] it was 1.7%; in test [5], 19.9%; in test [6], 7.95%.

On to `Cc1cc(Cl)cc(CN(C)Cn2c(=O)cc[nH]c2=O)c1O`, for which the growth inhibition is 6.45% in test [1]; -7.65% in test [2]; 2.7% in test [3]; -31.9% in test [4]; 8.45% in test [5]; 2.2% in test [6].
